# Compound activity: PubChem BioAssay, NMMLSC
# RGS8-Gao = RGS8-Galphao binding modulators, primary screen, biochemical, multiplexed bead flow cytometry; response (percent of control binding), % at 10 µM; actives lie on both sides; hit rate 0.34% among 220,000; Guanine nucleotide-binding protein G(o) subunit alpha (Homo sapiens), P09471; in the data active = response below about 60% or above about 140%; inactive = in between;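 also: Galphao activated as the GDP aluminium fluoride complex binding bead-coupled RGS8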
# Target sequence (P09471 whole entry, looked up): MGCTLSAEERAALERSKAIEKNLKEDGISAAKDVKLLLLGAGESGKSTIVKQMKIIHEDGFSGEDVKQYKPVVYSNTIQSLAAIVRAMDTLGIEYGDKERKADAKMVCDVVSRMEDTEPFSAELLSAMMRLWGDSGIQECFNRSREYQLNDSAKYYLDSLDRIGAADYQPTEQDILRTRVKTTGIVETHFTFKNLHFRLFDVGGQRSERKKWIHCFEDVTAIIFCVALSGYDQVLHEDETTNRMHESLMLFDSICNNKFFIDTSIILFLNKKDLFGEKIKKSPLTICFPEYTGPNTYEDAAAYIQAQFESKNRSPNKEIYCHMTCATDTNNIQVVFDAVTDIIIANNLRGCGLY
# RGS4-Gao reg = modulators of RGS4 binding to Galphao, primary screen, biochemical, multiplexed bead flow cytometry | AID 1415, 2008 | hit rate 0.33% among 220,000 | binding response (% of control), % at 10 µM | actives lie on both sides | Guanine nucleotide-binding protein G(o) subunit alpha (Homo sapiens), P09471; in the data active = binding response below about 49% or above about 150%; inactive = in between;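 also: fluorescent Galphao activated with aluminum fluoride binding bead-coupled RGS4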
# RGS16-Gao = modulators of RGS16 binding to Galphao, primary screen, biochemical, human proteins, multiplexed bead flow cytometry; bead-based flow cytometry RGS16-Galphao binding, fluorescence; actives lie on both sides; binding response (% of control), % at 10 µM; hit rate 0.38% among 220,000; AID 1441, 2008;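 also: Galphao activated by GDP with aluminum fluoride before binding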
# Avidin bead fluor = green autofluorescence of compounds with avidin beads – biophysical, 488/530 nm, flow cytometry, artefact control, profiling panel; hit rate 0.38% among 220,000; fluorescence (KMESF) at 10 µM; AID 1775, 2009; compound fluorescence 488/530 nm; stronger effect = higher value; in the data active = fluorescence above about 47
# RGS7-Gao reg = RGS7-Galphao binding modulators, primary screen, biochemical, multiplexed bead flow cytometry; Guanine nucleotide-binding protein G(o) subunit alpha (Homo sapiens), P09471; actives lie on both sides; binding response (% of control), % at 10 µM; hit rate 0.35% among 220,000; AID 1439, 2008; in the data active = binding response below about 49% or above about 150%; inconclusive = no clear call, values can overlap the other calls; inactive = in between;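 also: fluorescent Galphao held in activated GDP-AlF4 state binding bead-coupled RGS7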
# GSH bead fluor = compound fluorescence on glutathione beads, profiling panel, artefact control, biophysical, 488/530 nm, flow cytometry. AID 1776, 2009. hit rate 0.25% among 190,000. GSH beads flow cytometry, compound fluorescence 488/530 nm; stronger effect = higher value. fluorescence (KMESF) at 10 µM; in the data active = fluorescence above about 89;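 also: glutathione beads carrying GST-tagged Bcl family fusion proteins plus one bare bead set; values are compound well signal with DMSO vehicle wells as background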
# RGS-Gao = modulators of RGS–Galpha-o binding, primary screen, biochemical, multiplexed beads, flow cytometry, RGS4/7/8/16/19; AID 1504, 2009; hit rate 99% among 1,600; multiplexed bead flow cytometry; shares compounds with RGS16-Gao; RGS4–Galpha-o binding response, % at 10 µM;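 also: fluorescently labeled Galpha-o bound to GDP with aluminium fluoride binding biotinylated RGS beads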
# Target sequence (P09471 whole entry, looked up): as above
# Target sequence (P49798 whole entry, looked up): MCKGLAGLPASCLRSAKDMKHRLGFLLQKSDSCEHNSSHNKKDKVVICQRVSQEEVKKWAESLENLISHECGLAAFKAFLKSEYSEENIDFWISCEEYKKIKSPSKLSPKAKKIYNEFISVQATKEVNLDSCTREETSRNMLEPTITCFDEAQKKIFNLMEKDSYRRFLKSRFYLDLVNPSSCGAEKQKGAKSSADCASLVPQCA
# Avidin counter = disruption of biotin probe capture by avidin, counter-screen for RGS protein interaction modulators, biochemical, flow cytometry, bead-based | shares compounds with RGS16-Gao | streptavidin beads, fluorescein-biotin binding | inhibition, % at 10 µM | 1,700 tested, under 10 active | AID 1783, 2009;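 active = inhibition above 50%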;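 also: median green fluorescence of gated singlet beads compared with DMSO control wells; 0% = DMSO wells and 100% = complete loss of bead fluorescence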
# RGS8-Gao confirm = RGS8-Galphao binding modulators, confirmation, biochemical, multiplexed bead flow cytometry, single concentration; shares compounds with RGS16-Gao; bead-based flow cytometry RGS8-Galphao binding, fluorescence; actives lie on both sides; binding response (% of control), % at 10 µM; hit rate 3% among 1,700; AID 1836, 2009; in the data active = binding response below about 72% or above about 130%; inactive = in between;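 also: Galphao activated as GDP AlF4 complex before binding bead RGS8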
# RGS7-Gao single = RGS7-Galphao binding modulators, confirmation, biochemical, multiplexed bead flow cytometry, single concentration; shares compounds with RGS16-Gao; hit rate 7.8% among 1,700; response (percent of control binding), % at 10 µM; bead-based flow cytometry RGS7-Galphao binding; actives lie on both sides; in the data active = response below about 75% or above about 130%; inactive = in between;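 also: fluorescent Galphao activated with GDP and aluminum fluoride binding bead-coupled RGS7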
# RGS16-Gao conf = modulators of RGS16-Galphao protein binding, confirmation, biochemical, single concentration, multiplexed bead flow cytometry | AID 1838, 2009 | bead-based flow cytometry; actives lie on both sides | shares compounds with RGS16-Gao | hit rate 4% among 1,700 | response (% of control binding), % at 10 µM; in the data active = response below about 74% or above about 130%; inactive = in between;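 also: Galphao activated as the GDP aluminium fluoride complex binding bead-coupled RGS16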
# RGS4-Gao confirm = modulators of RGS4-Galphao protein binding, confirmation, biochemical, single concentration, multiplexed bead flow cytometry. shares compounds with RGS16-Gao. actives lie on both sides. binding response (% of control), % at 10 µM. hit rate 4% among 1,700; in the data active = binding response below about 74% or above about 130%; inactive = in between
# RGS19-Gao conf = regulators of RGS19-Galphao binding, confirmation, biochemical, single point, multiplexed bead flow cytometry. shares compounds with RGS16-Gao. bead-based flow cytometry RGS19-Galphao binding; actives lie on both sides. response (percent of control binding), % at 10 µM. hit rate 5% among 1,700. AID 1841, 2009; in the data active = response below about 50% or above about 160%; inactive = in between;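 also: 100% = no compound control and 0% = blank background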
# Starred values were filed as active, the others as inactive; i = inactive; ? = inconclusive; . = not tested or not shown; [ ] = another dose, or the depositor's remark. Rows were chosen to be rich in hits. Some 1.2% of all compounds tested hit in one or more screens of this group. Unless noted, no rule for the calls is given here.
SMILES,RGS8-Gao,RGS4-Gao reg,RGS16-Gao,Avidin bead fluor,RGS7-Gao reg,GSH bead fluor,RGS-Gao,Avidin counter,RGS8-Gao confirm,RGS7-Gao single,RGS16-Gao conf,RGS4-Gao confirm,RGS19-Gao conf
Cc1ccc(Nc2nc(N)c([N+](=O)[O-])c(NCc3ccccc3)n2)cc1,102.8,104.5,104.3,8,?,.,.,.,.,.,.,.,.
CCCCNC(=O)c1onc(CSc2cccc3ccccc23)c1C(=O)O,99.3,97.4,100.8,10,95.2,35,.,.,.,.,.,.,.
NC(=O)CSc1nnc(-c2ccncc2)n1-c1ccc(Cl)cc1,86.4,90.2,48.6,5,93.7,23,.,.,.,.,.,.,.
COc1ccc(C(CC(=O)O)NS(=O)(=O)c2ccc(C)cc2)cc1OC (stereo not drawn),12.4*,20.9*,12.5*,0,11.8*,36,.,-0.5,100.0,98.2,98.2,99.8,99.1
O=C(NC1=NCCS1)c1sc2ccccc2c1Cl,.,.,114.1,.,.,17,.,1.0,103.1,100.0,103.5,101.4,84.6
Cc1cc(C)c2c(=O)n(CC(=O)N3CCC(N4CCCCC4)CC3)sc2n1,82.4,92.4,64.1,3,117.0,16,.,.,.,.,.,.,.
CC(=O)c1ccc(NC(=O)C2C3C=CC(C3=C(c3ccccc3)c3ccccc3)C2C(=O)O)cc1 (stereo not drawn),98.5,97.9,95.1,13,93.2,10,.,.,.,.,.,.,.
Cc1cccc(C(=O)Nc2ccc(C(=O)/C=C/c3cccnc3)cc2)c1,105.0,196.5*[activator],242.2,30,186.2*[activator],0,.,0.1,99.6,104.6,102.1,101.5,103.2
CC(=O)c1c(C)[nH]c(C(=O)CSc2nnc(-c3ccco3)o2)c1C,99.9,99.6,99.8,8,?,11,.,.,.,.,.,.,.
O=C(NCCCN1CCN(c2ccc(F)cc2)CC1)c1cccc(N2CCCC2=O)c1,97.6,91.9,89.0,23,89.1,16,.,.,.,.,.,.,.
Cc1ccc(NC(=S)N(CCCN2CCCC2)Cc2cccn2Cc2ccc(Cl)cc2)cc1Cl,116.5,149.9,113.3,13,165.2*[activator],9,149.9*,0.9,103.7,102.5,97.1,102.8,97.7
COc1ccc(CCN(CC(=O)NC2CCCC2)C(=O)Cn2nnc(-c3ccc(C)o3)n2)cc1OC,98.5,101.2,104.9,13,99.5,12,.,.,.,.,.,.,.
CCNC(=O)c1c(NC(=O)C2COc3ccccc3O2)sc2c1CCCC2 (stereo not drawn),185.5*[activator],170.3*[activator],-528.0,3,155.2*[activator],22,.,-0.1,104.8,110.3,104.0,104.9,95.1
Cc1ccc(C)c(NC(=S)N/N=C2\CCc3ccccc32)c1,60.2,45.3*,46.5,2,?,.,.,0.0,96.9,96.4,97.9,96.5,112.6
CC(C)CCNC(=O)NC(=O)COC(=O)C1=COCCO1,13.2*,21.0*,9.2*,2,17.2*,17,.,-1.2,100.7,100.3,101.5,103.9,98.5
CCCCn1c(SCC(=O)N2CCC(C)CC2)nc2cc(S(N)(=O)=O)ccc21,106.9,103.4,106.6,13,102.3,8,.,.,.,.,.,.,.
CCc1ccc(N(C(=O)c2snc(C(N)=O)c2N)C(C(=O)NCCC(C)C)c2c[nH]c3ccccc23)cc1 (stereo not drawn),94.6,94.7,62.0,6,99.6,9,.,.,.,.,.,.,.
Cc1ccc(S(=O)(=O)/N=C(/Nc2ccc3[nH]c(=O)[nH]c3c2)c2ccc(F)cc2)cc1,99.3,104.4,100.4,37,152.4*[activator],14,104.4*,-0.7,106.8,102.1,117.3,104.6,115.5
CCn1c(SCC(=O)Nc2nnc(C)s2)nnc1-c1ccncc1,.,.,.,.,.,16,.,-1.1,100.3,96.0,96.4,99.0,91.3
CC(=O)OC(C)CS(=O)(=O)c1ccccc1 (stereo not drawn),28.7*,34.9*,20.6*,5,30.3*,10,.,0.6,106.8,101.5,105.9,101.6,122.3
Nc1nc(N2CCOCC2)nc(N(c2ccccc2)c2ccccc2)n1,101.7,100.6,99.9,7,98.1,19,.,.,.,.,.,.,.
N#Cc1nc(-c2ccccc2F)oc1NCCN1CCOCC1,176.5*[activator],149.1,274.6,2,134.0,23,149.1*,-1.4,98.2,98.5,96.3,97.3,92.0
CCOC(=O)/C=C1\SCC(=O)N1CC(=O)Nc1ccc(C(C)C)cc1,142.0*[activator],113.8,301.0,5,110.5,19,113.8*,-1.0,98.8,100.0,97.2,98.7,99.5
Cc1n[nH]c(=S)n1/N=C/c1ccccc1OCc1ccc(Cl)cc1Cl,68.7,92.0,15.3*,5,87.9,5,92.0*,2.0,96.2,104.5,97.5,98.3,97.7
O=C(NCC(=O)N(Cc1ccccc1)C(C(=O)NC1CCCC1)c1ccco1)c1ccco1 (stereo not drawn),98.9,95.2,103.5,12,96.7,29,.,.,.,.,.,.,.
COc1cc(C(=O)OCC#N)ccc1OCc1c(C)noc1C,100.5,103.8,100.4,9,?,.,.,.,.,.,.,.,.
COc1ccccc1-n1c(-c2cn(C)nc2C)n[nH]c1=S,65.7,93.4,12.8*,0,96.3,6,93.4*,0.5,89.1,92.7,85.0,88.1,84.4
CCCCc1cc(=O)oc2cc(C)c(CN3CCCC3)c(O)c12,129.2,139.1,175.1*[activator],15,160.1*[activator],29,139.1*,0.9,93.0,89.5,91.8,91.6,60.6
